Compounds without any hit were thinned out: in the full panel of roughly 83,000, 20% have a hit.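 Each cell line was grown in a 96-well plate and treated with one concentration of compound for 48 hours. Values below 10 were considered active.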 Values without a mark were called inactive. Active and inactive are the calls of the source.
What was measured:
Experiment in all cases: NCI-60 one-dose screen, 48 h (100 = growth as untreated, 0 = no growth, -100 = all killed)
Conditions in all cases: 10 µM unless noted
SK-MEL-2 melanoma = system: SK-MEL-2 melanoma
EKVX NSCLC = system: EKVX NSCLC
SN12C renal = system: SN12C renal
UO-31 renal = system: UO-31 renal
TK-10 renal = system: TK-10 renal
ACHN renal = system: ACHN renal
CAKI-1 renal = system: CAKI-1 renal
A498 renal = system: A498 renal
CCRF-CEM leukemia = system: CCRF-CEM leukemia
MOLT-4 leukemia = system: MOLT-4 leukemia

| SMILES | growth (SK-MEL-2 melanoma) | growth (EKVX NSCLC) | growth (SN12C renal) | growth (UO-31 renal) | growth (TK-10 renal) | growth (ACHN renal) | growth (CAKI-1 renal) | growth (A498 renal) | growth (CCRF-CEM leukemia) | growth (MOLT-4 leukemia) |
| --- | --- | --- | --- | --- | --- | --- | --- | --- | --- | --- |
| C=C(CNCCO)[C@@H]1CC[C@]2(CO)CC[C@]3(C)[C@H](CC[C@@H]4[C@@]5(C)CCC(N)C(C)(C)[C@@H]5CC[C@]43C)[C@@H]12 (stereo partly specified) | -29.2% (active) | 72% | 71.7% | 81.7% | 68.9% | 97.5% | 54.1% | 81.7% | 1.11% (active) | 8.81% (active) |
| CCOC(=O)C(Cc1ccc(OC)cc1)C(=O)OCC | 43.4% | 69.3% | 40% | 46.7% | 46.6% | 44.7% | -14.2% (active) | 54.5% | 14.3% | 37.7% |
| Cc1ccc(C(=O)c2ccc(CC(=O)NN3C(=O)c4ccccc4C3=O)n2C)cc1 | 102% | 100% | 92.8% | 75.7% | 111% | 96.3% | 87.4% | 104% | 110% | 100% |
| COc1ccc(/C=C2\CN(C(=O)C(Cl)Cl)C/C(=C\c3ccc(OC)cc3)C2=O)cc1 | 68.6% | 14.5% | -38.9% (active) | -97.8% (active) | 20.4% | -58.3% (active) | -18.9% (active) | -73.1% (active) | 9.77% (active) | 5.42% (active) |
| O=C(Cn1nnc2ccccc21)N/N=C/c1c[nH]c2ccccc12 | 38.4% | 62.4% | 45.9% | 52.4% | 64.7% | 64.1% | 45.7% | 60.4% | 47.7% | 29.9% |
| COc1ccc(-c2n[nH]c(=O)c3nc(NC(=S)Nc4ccc(Oc5ccccc5)cc4)sc23)cc1 | 98.6% | 106% | 100% | 77.1% | 92.8% | 105% | 87.3% | 80.4% | 81.2% | 96.9% |
| CCCCC#Cc1c(I)n(C)c(=O)[nH]c1=O | 63.2% | 52.9% | 39.4% | -78% (active) | 50% | -75.7% (active) | -54.2% (active) | 94.2% | -51.4% (active) | -61.1% (active) |
| COc1ccccc1C(=O)Nc1cccc(NC(=O)c2ccoc2C)c1 | 10.3% | 71% | 43.3% | 49.6% | 44.7% | 52.1% | 40.6% | 47.1% | 10.9% | 25% |
| CS(=O)(=O)c1ccc(NC(=O)c2ccccc2)nc1 | 109% | 109% | 99.1% | 99.9% | 93.5% | 111% | 106% | 92.3% | 74.7% | 71.3% |
| CN(CCCNC(=O)Cc1ccc2ccc3cccc4ccc1c2c34)CCCNc1cc(-c2ccc3ccccc3c2)nc2ccccc12 | -59.5% (active) | -44.6% (active) | -66.2% (active) | -47.4% (active) | -58.2% (active) | -66.4% (active) | -36.9% (active) | -62% (active) | -74.5% (active) | -82.9% (active) |
| O=C(/C=C/c1cccc(Cl)c1Cl)Nc1ncc(Cc2ccccc2Cl)s1 | 44.7% | 55.7% | 56.9% | 44.6% | 84.2% | 46.4% | 48% | 39.6% | 21.5% | 50.6% |
| N=C(N)c1ccc(-c2ccc(-c3cc(Cl)cc(Cl)c3)s2)nc1 | 109% | 94.5% | 83% | 90.6% | 115% | 74.8% | – | 91.6% | 21.7% | 2.78% (active) |
| C=CCOC(=O)C1=C(C)N(CC)C(=O)NC1c1c(Cl)n(C)c2ccccc12 (stereo unspecified) | 108% | 98.4% | 102% | 76.1% | 102% | 82.2% | 61.5% | 95% | -28% (active) | 93.7% |
| O=C(C1CCCCC1)[C@@H]1[C@]2(C(=O)NC3CCCCC32)[C@@H]2CCCN2[C@@]12C(=O)NC1CCC(Cl)CC12 (stereo partly specified) | -79.2% [100 µM] (active) | -89.5% [100 µM] (active) | -80% [100 µM] (active) | -73% [100 µM] (active) | -81.1% [100 µM] (active) | -97.8% [100 µM] (active) | – | -94.8% [100 µM] (active) | -49% [100 µM] (active) | -57.3% [100 µM] (active) |
| CCOC(=O)C1=C(C)/C(=C\c2[nH]c(C)c(C(=O)OCC)c2C)N=C1C | 85.6% | 94.2% | 79.1% | 73.7% | 108% | 96.5% | – | 103% | 4.69% (active) | 9.99% (active) |
| Oc1ccc(/C=C/c2ccc(O)cc2)cc1 | 90.8% | 76.5% | 62.5% | 21.5% | 61.1% | 11% | – | 77.5% | 4.33% (active) | 74.9% |
| CN1CCN(Cc2ccc(NC(=O)c3cncc(C#Cc4cnc(N)c5ccc(F)cc45)c3)cc2C(F)(F)F)CC1 | -55.1% (active) | 42% | 13.2% | -3.87% (active) | 24.1% | 6.63% (active) | – | 25% | -8.78% (active) | 13.1% |
| COc1ccc(/C(C)=C(\c2ccc(Cl)cc2)c2ccc(OCCN3CCCCC3)cc2)cc1 | 56.2% | 69.1% | 69.2% | 48.1% | 95.7% | 77.3% | – | 86.8% | 37.5% | 41.6% |
| CN(Cc1ccccc1)c1nc(Cl)c(C2CC(c3ccccc3)=NN2c2ccccc2)s1 (stereo unspecified) | 78.5% | 85.3% | 103% | 81.5% | 115% | 102% | 68.7% | 105% | 94.3% | 97.1% |
| O=S1(=O)C=C(c2ccccc2)C(c2ccccc2)=C1 | 52.1% | 90.1% | 12.8% | -6.37% (active) | -37.1% (active) | -47.4% (active) | – | 79.5% | 2.77% (active) | 1.8% (active) |
| CC1=C(CCC(C)NCc2ccc(OCCCN3CCCCC3)cc2)C(C)(C)CCC1 (stereo unspecified) | -82.1% (active) | -39.1% (active) | -60.7% (active) | -95.5% (active) | -94.3% (active) | -83.6% (active) | – | -71.5% (active) | -39.6% (active) | -41.7% (active) |
| Nc1nc(N)c(N=Nc2ccccc2)c(-c2ccccc2)n1 | 85.3% | 51.3% | 56% | 36% | 55.1% | 60.4% | 45.3% | 31% | 52.6% | 46.6% |
| Cc1ccc(-c2csc(NC(=O)c3ccccc3CN3C(=O)c4ccccc4C3=O)n2)cc1 | 97.3% | 93.6% | 94.5% | 85.9% | 94.4% | 108% | – | 99.8% | 102% | 93.4% |
| O=C(Cc1cccc(OC(F)(F)F)c1)Nc1ccc(CCCCc2nnc(NC(=O)Cc3ccccn3)s2)nn1 | 116% | 73.8% | 68.5% | 45.1% | 65% | 70% | – | 20.6% | 43% | 43.8% |
| COC(=O)N1CC(Oc2ccccn2)C2CC1c1ccccc1O2 (stereo unspecified) | 116% | 104% | 93% | 88.6% | 98.2% | 95.7% | – | 83.4% | 87.8% | 94.5% |
| CN1CCN(CCOc2ccc(-c3cnc4c(-c5cccc(F)c5F)cnn4c3)cc2)CC1 | 99.9% | 78.6% | 90.3% | 80.8% | -64.2% (active) | -22.7% (active) | – | 95.4% | -13.3% (active) | 80.5% |
| CCOC(=O)C(=CNc1cnc(Nc2ccc(N3CCOCC3)cc2)nc1Oc1ccc(OC)cc1)C(=O)OCC | 91.8% | 87.1% | 26.6% | 11.3% | -26% (active) | 19% | – | 42.1% | 37.7% | 60.5% |
| O=C(CSc1nc(-c2ccccc2)cc(=O)[nH]1)Nc1nc(-c2ccccc2)cs1 | 96.9% | 75.7% | 102% | 65.2% | 106% | 95.2% | – | 114% | 96.2% | -17.6% (active) |

From PubChem BioAssay (NCI)
